# Screening results: PubChem, National Center for Advancing Translational Sciences (NCATS)
# Only some compounds are listed: those with a hit (about 7.6% of all), similar ones and a draw of the others.
# KB-V1 cytotox – qHTS assay for MDR1-selective chemotherapeutics: Primary screen using the drug-selected MDR subline cells KB-V1; Potency, µM (doses to about 46.1 µM), most hits filed as cytotoxic; KB-V1 MDR cells viability, CellTiter-Glo, 72 h; AID 1347076, 2019; 400,000 tested, 3.4% active; note: potency is the fitted concentration of half-maximal effect; % is set by controls: 0 for no effect and ±100 for the full control effect; nearly all actives have a fitted effect of over 60% in size
#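 In this primary screen, KB-V1 cells overexpressing P-gp are incubated with library compounds (lowest to highest concentration) for 72 h at 37 degrees C before a luminescent ATP viability read.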
# KB-3-1 tox – qHTS assay for MDR1-selective chemotherapeutics: Primary screen using the parental adenocarcinoma cell KB-3-1; 400,000 tested, 1.4% active; Potency, µM (doses to about 46.1 µM), most hits filed as cytotoxic; AID 1347075, 2019; KB-3-1 viability, CellTiter-Glo ATP luminescence, 72 h; note: potency is the fitted concentration of half-maximal effect; % is set by controls: 0 for no effect and ±100 for the full control effect; nearly all actives have a fitted effect of over 60% in size
#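 Multi-concentration cytotoxicity screen in KB-3-1 cells grown in DMEM lacking phenol red with 10% FBS. After 72 h at 37 °C with compound, ATP-dependent luminescence was recorded.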
# KCNH2 WT inh – qHTS for Inhibitors of KCHN2 3.1: Wildtype qHTS. Voltage-gated inwardly rectifying potassium channel KCNH2 (Homo sapiens), Q12809. U2OS, BacMam KCNH2, thallium flux FluxOr; active compounds read low. activity change, % at 1.84 µM. 340,000 tested, 0.37% active;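 active = maximum activity change below -70%; inconclusive = maximum activity change between -70% and -50%; inactive = maximum activity change above -50%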; note: % is set by controls: 0 for no effect and ±100 for the full control effect
#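 U2OS cells transduced with wild-type KCNH2 virus are loaded with FluxOr dye for 45 min, and thallium flux is measured in kinetic reads before and after stimulation buffer. Rate constants are normalized to DMSO controls.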
# KCNH2 3.1 block – qHTS for Inhibitors of KCHN2 3.1: Mutant qHTS; Potassium voltage-gated channel subfamily H member 2, brain isoform KCNH2 3.1 (human); U2OS KCNH2 3.1, thallium flux FluxOr; active compounds read low; activity change, % (tested at about 1.8 µM); 340,000 tested, 0.95% active;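 active = maximum activity change below -70%; inconclusive = maximum activity change from -70% to -50%; inactive = maximum activity change above -50%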;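 note: thallium influx rate constant from kinetic fluorescence after stimulation buffer; % is set by controls: 0 for no effect and ±100 for the full control effect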
#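 FluxOr-based Tl+ influx in U2OS cells transduced with KCNH2 3.1 virus; rate constants normalized to DMSO controls.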
# SW480 rereplic – A quantitative high throughput screen for small molecules that induce DNA re-replication in SW480 colon adenocarcinoma cells; SW480 DNA re-replication, Hoechst DNA content imaging, 48 h; Potency, µM (doses to about 46.1 µM), inactives show at the top dose re-replication activation, hits mostly activators; 340,000 tested, 1.8% active; note: potency is the fitted concentration of half-maximal effect; % of control where 0% means no effect; nearly all actives have a fitted effect of over 55% in size
#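 Cells (250 per well) received 23 nL compound or DMSO by pin tool and were kept 48 hr at 37 C, 5% CO2. Nuclei were then stained with Hoechst for 40 min and scanned for DNA content.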
# MCF10A rerep – A quantitative high throughput screen for small molecules that induce DNA re-replication in MCF 10a normal breast cells; MCF 10A DNA re-replication, Hoechst nuclear intensity, 48 h; Potency, µM (doses to about 46.1 µM), for inactives: at the highest dose activity, positive = re-replication, actives largely listed as activators; 350,000 tested, 2.9% active; AID 624296, 2012; note: potency is the fitted concentration of half-maximal effect; % of control where 0% means no effect; nearly all actives have a fitted effect of over 50% in size
# The depositor's hits bear a star; i = inactive; u = inconclusive; x = no result shown. Unless noted, calls come from the whole dose curve; as a rule, active = well fitted curve in the direction sought with a large enough effect; inconclusive = small, poorly fitted or top-dose-only effect, or another doubt; inactive = no such curve, though single readings can be large; an effect the other way counts as inactive or inconclusive.
SMILES,KB-V1 cytotox,KB-3-1 tox,KCNH2 WT inh,KCNH2 3.1 block,SW480 rereplic,MCF10A rerep
CSc1cccc(NC(=S)NC(=O)c2cccnc2)c1,i,i,6,-4,u,-7%
O=C(CCNS(=O)(=O)c1cccs1)N1CCN(c2cccc(Cl)c2)CC1,u,i,11,-6,1%,27%
O=C(NC1CCN(Cc2ccc3ccccc3c2)CC1)c1ccccc1,u,i,1,-79*,-1%,4%
O=P(O)(OCc1ccccc1)OCc1ccccc1,i,i,4,-1,-16%,-27%
CN(C)S(=O)(=O)c1cccc(N=C2NN=C(c3ccccc3)CS2)c1,u,u,-2,3,13µM*,11%
O=C(CC1OC(=O)c2ccccc21)NNC(=O)c1ccc(F)cc1 (stereo not given),i,i,10,3,-5%,0%
Nn1c(SCc2ccc(C(=O)O)cc2)nnc1-c1ccc(Cl)cc1Cl,i,i,4,-13,-23%,u
COc1ccc(OC)c(NC(=O)CN2c3cccc4cccc(c34)S2(=O)=O)c1,5.2µM*,i,28,3,0%,7%
Brc1ccc(CN2CCN(Cc3c[nH]c4ccccc34)CC2)cc1,u,u,29,-12,u,u
O=[N+]([O-])c1ccc(/C=N/N2CCN(Cc3ccccc3)CC2)cc1,i,i,-9,-80*,u,17%
CC(=O)Nc1c(C(=O)Nc2cccc(C)c2)nnn1-c1ccc(C)cc1,i,i,x,x,x,x
COc1ccc(OC)c(Nc2c3c(nc4ccccc24)CCC3)c1,3.7µM*,1µM*,44,-16,4.1µM*,3.3µM*
O=C(CN1CCN(Cc2ccccc2Cl)CC1)N=Nc1c(O)[nH]c2ccccc12,15µM*,i,-3,-7,60%,-3%
CN(C=O)c1cc([N+](=O)[O-])ccc1OCc1ccccc1,18µM*,i,-3,x,-1%,u
CC(C)CCn1c2ccccc2c2cc(CC(N)=O)ccc21,i,i,10,-19,u,15%
CC(C)CCNC(=O)c1ccc(Cn2c(SCC(N)=O)nc3ccccc3c2=O)cc1,i,i,x,x,x,x
COc1ccc(OC)c(/C(O)=C/C(=O)C(=O)Nc2ccccc2OC)c1,9.2µM*,i,1,8,-15%,6%
O=C(c1cc2nc(-c3ccc(F)cc3)cc(C(F)(F)F)n2n1)N1CCCCC1c1cccnc1 (stereo not given),u,3.3µM*,-8,-5,u,u
CCOc1cccc(-c2cc(-c3n[nH]c(=S)n3CC)c3ccccc3n2)c1,9.2µM*,i,-14,-1,15%,26%
CC[n+]1c(/C=C2\C=C(C)CC(C)C2)sc2ccccc21 (stereo not given),i,i,-3,2,2%,23µM*
O=c1cc(CO)[nH]nc1CO,i,i,-8,2,x,x
Nc1nc2ccccc2n1/N=C/c1ccc(Br)cc1,9.2µM*,i,1,-23,-10%,6%
C[C@@H]1CCCCO[C@H](CN(C)Cc2ccc(C(F)(F)F)cc2)[C@@H](C)CN([C@H](C)CO)C(=O)c2cc(NS(=O)(=O)c3cn(C)cn3)ccc2O1,u,i,0,1,x,x
CCCCCCCCC(=O)N/N=C/c1cccc(Br)c1,i,i,14,-8,17%,18µM*
